Measurements taken from PubChem BioAssay (NCI).
The panel holds about 83,000 compounds, 20% with a hit somewhere; the sample as a whole holds those more often.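 Cell lines were cultured in 96-well plates, exposed to a single compound concentration, and assessed for percent growth 48 hours later.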 Unmarked numbers belong to inactive results. The source made the active and inactive calls. The calls were made as follows: active = growth percent below 10; inactive = the rest.

system: PC-3 prostate; assay: NCI-60 one-dose screen, 48 h (100 = growth as untreated, 0 = no growth, -100 = all killed); details: 10 µM unless noted

SMILES	growth
COc1cc(-c2ccc[nH]2)[nH]c1/C=C1\N=C(C)C(CC(=O)OCC(C)(C)C)=C1C	-88.3% (active)
N#Cc1c(-c2ccc(Br)cc2)nc2c(N=Nc3ccc(S(N)(=O)=O)cc3)c(N)nn2c1N	37.6%
O=[N+]([O-])c1ccccc1Nc1ccc2ccccc2c1	92.3%
c1ccc(Nc2nc3c(s2)CCc2c[nH]cc2-3)nc1	70.4%
COc1ccc2cc(C(=O)N3CCC([C@@H](C)C(=O)NCc4ccc5c(c4)OCO5)CC3)[nH]c2c1	56.5% [50 µM]
Nc1cc(C(=O)O)cc(-n2c(O)c(C=C3N=c4ccccc4=N3)sc2=S)c1	92.4%
CC1(C)N=C(N)N=C(N)N1c1cc(Cl)ccc1Cl	101%
CC/C(=C(\c1ccc(Cl)cc1)c1ccc(OCCN2CCCCC2)cc1)c1ccc(O)cc1	30.4%
O=C1O[C@@H](c2ccccc2Cl)[C@@H]2c3cc4c(cc3CCN12)OCO4	87.7%
C=CCn1cc(-c2nc3ccccc3s2)c2cc(-c3ccc4c5c(cccc35)C(=O)N(CCO)C4=O)ccc21	83.7%
CCOC(=O)C#Cc1c(C(=O)OCC)nnn1[C@@H]1O[C@H](COC)[C@@H](OC)[C@H]1OC	92.4%
O=C(/C=C/c1ccccc1Cl)c1cccc(OCCCCOc2cccc(C(=O)/C=C/c3ccccc3Cl)c2)c1	91.1%
Nc1nc2ccccc2c2c(=O)c3cc(Cl)ccc3sc12	90.7%
C=CC(=O)Nc1cccc(Oc2nccc(Nc3nnc(-c4ccc(Br)cc4)s3)n2)c1	89.5%
CC/C(=C(/c1ccc(O)cc1)c1ccc(OCCN2CCCCC2)cc1)c1ccc(OC)cc1	79.4%
CNC(=O)c1cc(Oc2ccc3c(c2)sc2nc(-c4ccc(NC(=O)[C@@H](NC(=O)OC)C(C)C)cc4)cn23)ccn1	40.2%
Cn1c(=O)[nH]c(=O)c2nc3c(nc21)-c1ccccc1C3=O	95.8%
COC1C(O)CC(OC2CC(OC3CC(O[C@@H]4C(=O)c5c(cc6cc(OC7CC(OC8CC(O)C(O)C(C)O8)C(O)C(C)O7)c(C)c(O)c6c5O)CC4[C@H](OC)C(=O)O)OC(C)C3O)OC(C)C2O)OC1C (stereo partly specified)	21.8%

SMILES	growth
N#CC1=C(N)Oc2c(sc3c(F)cccc23)C1c1ccc([N+](=O)[O-])cc1 (stereo unspecified)	-10.4% (active)
COc1ccc(/C=C(/C(=O)N2CCNCC2)c2cc(OC)c(OC)c(OC)c2)cc1O	26.8%
Cc1ccc(NC(=O)c2cc3ccccc3cc2O)c(C)c1	35.9%
N#Cc1c(-c2ccccc2)nc2c(c(-c3ccccc3)nn2-c2ccccc2)c1-c1ccc(N2CCCCC2)cc1	90.5%
O=C(Nc1ccccc1O)c1ccc(CNc2ccnc(C(F)(F)F)c2)cc1	57.7%
COc1cc(/C=C2\C(=O)N(CCCOc3cc(O)c4c(=O)cc(-c5ccccc5)oc4c3)c3ccccc32)cc(OC)c1O	67%
CN1C(=O)N2CN3CCCN(C3)CN3C(=S)NC1C23 (stereo unspecified)	98.4%
O=c1oc2ccccc2cc1-c1nn(-c2ccccc2)cc1-c1nn[nH]n1	91.5%
COc1cc(OC)c2c(=O)c3c(CC=C(C)C)cc(OC)c(O)c3oc2c1	99.2%
COC(=O)c1c2c(c[n+]([O-])c1C)C(=O)C=C(NCc1ccccc1)C2=O	-10.8% (active)
N#C/C(=C\c1ccc(-c2cccc(Cl)c2)o1)C(=O)Nc1ncc(Cc2ccc(Cl)cc2)s1	39.5%
O=C(/C=C/c1ccccc1)c1ccc(-n2cc(CN3CCN(c4cc5c(cc4F)c(=O)c(C(=O)O)cn5C4CC4)CC3)nn2)cc1	79.3%
N#Cc1ccc(/C=C/c2cn(-c3ccccc3)nc2-c2cccc([N+](=O)[O-])c2)cc1	44.3%
c1ccc(Cn2cc3c(c2-c2ccccc2)CCc2cnoc2-3)cc1	82.5%
NCCCNc1nc2ccccc2c2c(=O)c3cc(Cl)ccc3sc12	-18.9% (active)
Cc1cc(C)c2c(c1)N(C)c1ncnc(-n3c(C)nc4cc(C)ccc43)c1CC2C (stereo unspecified)	24.7%
CSc1ccc2c3c(n(CCCn4ccnc4)c(=O)c2c1)-c1ccccc1C3=O	45.6%
COc1ccc(C(=O)/C=C/c2ccccc2)cc1S(N)(=O)=O	74%
